Assay results: publication PMC7819943, “Rice protein-binding microarrays: a tool to detect cis-acting elements near promoter regions in rice”
The full ranking holds about 68,000 sequences; the median of “fluorescence intensity (a.u.)” is about 9,100, and the highest 2% start at about 16,000. This is one part of a sample in which the highest values are shown more often than they occur.

These sequences were tested against OsWRKY34 (Oryza sativa, UniProt Q0JBA9 1-250) (assay: protein-binding microarray (RPBM); PBS, 2% BSA, 51.3 ng/ul salmon testes DNA, 50 uM zinc acetate, 200 nM TF, 25 C, 1 h; high values mean tight binding). Details: protein: recombinant; tags: N-terminal polyhistidine and DsRed monomer fusion (pET32a); label: CyDye5-dUTP incorporated in the synthesized complementary strand; 3' TTTTT single-stranded linker to array surface; dsDNA, one strand shown.
Sequence of OsWRKY34 (Q0JBA9 entry or part of it): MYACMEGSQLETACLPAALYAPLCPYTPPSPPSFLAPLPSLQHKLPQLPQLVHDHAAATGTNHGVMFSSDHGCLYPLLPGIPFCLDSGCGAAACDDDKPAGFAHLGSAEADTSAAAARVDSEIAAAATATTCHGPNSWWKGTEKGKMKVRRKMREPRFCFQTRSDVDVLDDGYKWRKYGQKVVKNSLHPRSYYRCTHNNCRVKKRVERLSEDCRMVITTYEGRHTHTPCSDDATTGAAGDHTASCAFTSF
Method in brief: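 Binding signal is defined as the fluorescence intensity of each feature in arbitrary units, read on an Axon 4000B scanner. Transcription factors with N-terminal polyhistidine and DsRed fusions came from E. coli BL21-CodonPlus and were purified on Ni–NTA. They were incubated at 200 nM for 1 h at 25 °C on a custom Agilent array that had been made double-stranded with Cy5-dUTP, with 50 µM zinc acetate present, and the array was washed.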
For “TTTTCAGTAGATAACATCGTTGACTTTTCAACGAATATTTCGGAGTCACCTAGTGCAG”, the binding signal was 14400 fluorescence intensity (a.u.).
For “GTGTCTTGTGCGTTTGCTCTCTCGCGAACCATTCCACAGACGGAGTCACCTAGTGCAG”, the binding signal was 8380 fluorescence intensity (a.u.).
“GTAGATGTAGTAGCTAGCTTTTGTTAATTTCAACGTTCCACGGAGTCACCTAGTGCAG” was tested, and the binding signal was 8380 fluorescence intensity (a.u.).
In the case of “TCTACGGGTATCCCGCGTCGACAATATTCCCATGCATTTACGGAGTCACCTAGTGCAG”, the binding signal is reported as 10900 fluorescence intensity (a.u.).
For “TTTGTTGGTGTTATGTTGACTTTTTTTTGGGAACATTACTCGGAGTCACCTAGTGCAG”, the binding signal was 17400 fluorescence intensity (a.u.).
For “CCAAACCCAACCCTCGACGCCAATTAAACACCAATTTTCTCGGAGTCACCTAGTGCAG”, the binding signal was 8920 fluorescence intensity (a.u.).
With “TTTTGAGTGCTTTTATTTCTTTATTTCTTTATTTCTTTATCGGAGTCACCTAGTGCAG” the binding signal was 9320 fluorescence intensity (a.u.).
“TCCTCTCTGTCTTCTGTCTTCTCTTCTTCTTCCTCACCAACGGAGTCACCTAGTGCAG” was tested, and the binding signal was 11600 fluorescence intensity (a.u.).
For “CATCCCAATTTTCTGGCCACACTTGCATCCCTCTGCCGCCCGGAGTCACCTAGTGCAG”, the binding signal was 10800 fluorescence intensity (a.u.).
“CACACTATAGCTAGTACTAGTACTAGTACTACTTAAACTACGGAGTCACCTAGTGCAG” was tested, and the binding signal was 8120 fluorescence intensity (a.u.).
With “CGTGGGCCCCACCCGTGCCAGCTCACCTCATCCCCACCACCGGAGTCACCTAGTGCAG” the binding signal was 8940 fluorescence intensity (a.u.).
“AAACCCACCCACCCAGCGCTTCTTCTTTCCTTTCTTTATTCGGAGTCACCTAGTGCAG” was tested, and the binding signal was 12900 fluorescence intensity (a.u.).
For “TCTACGCCGCCGGCGGCGGCGGCGGCGGCAACTGCGGCGCCGGAGTCACCTAGTGCAG”, the binding signal was 47800 fluorescence intensity (a.u.).
In the case of “TTATTGTTTTTATTGTCTTTTTTTCTTTATATTTCCAAAACGGAGTCACCTAGTGCAG”, the binding signal is reported as 11400 fluorescence intensity (a.u.).
With “TTCAAAATATTTGACACCGTTGACTTTTTAGTACGTGTTTCGGAGTCACCTAGTGCAG” the binding signal was 18200 fluorescence intensity (a.u.).
For “CGACAAAATTCAACCGTAATTTCAACGTTTTCCTAACTTTCGGAGTCACCTAGTGCAG”, the binding signal was 8990 fluorescence intensity (a.u.).
In the case of “AAACTTCCCCGCGTACGATGACGCCAATACACATACATATCGGAGTCACCTAGTGCAG”, the binding signal is reported as 10700 fluorescence intensity (a.u.).
“AAACAATTATCTAAAAACCTCACTATTAATAGAGAGATTCCGGAGTCACCTAGTGCAG” was tested, and the binding signal was 38700 fluorescence intensity (a.u.).
“TTTCTTCTTCTCGTCTCTTCTCGCCGCCGCCGCCGCAATGCGGAGTCACCTAGTGCAG” was tested, and the binding signal was 9300 fluorescence intensity (a.u.).
In the case of “GTGAGGGTGTGGTTACAGTGGGTTGGTTTTTTTTCTCCCCCGGAGTCACCTAGTGCAG”, the binding signal is reported as 11800 fluorescence intensity (a.u.).
In the case of “ACTGTGATACATTCTACATAATTTATTCATTTATTTGCATCGGAGTCACCTAGTGCAG”, the binding signal is reported as 8900 fluorescence intensity (a.u.).
For “ACGACCCTCTACATGTTGCTGCTGGCAGCCGCTCCCTCTCCGGAGTCACCTAGTGCAG”, the binding signal was 8660 fluorescence intensity (a.u.).
In the case of “CGACTTGTTGCCTCAAACAATTCCTGGTTATAAAACACCACGGAGTCACCTAGTGCAG”, the binding signal is reported as 35500 fluorescence intensity (a.u.).
For “GTGTGTGCATGCTGATAGCTTGGTCTCTTGAGGATAATTGCGGAGTCACCTAGTGCAG”, the binding signal was 9730 fluorescence intensity (a.u.).
With “TGCGTCCCTCTTCCTTCATTCTCCTGACGCCTAGGGCCCACGGAGTCACCTAGTGCAG” the binding signal was 8280 fluorescence intensity (a.u.).
“CAAACGTACTCCTACTCTCCAAGCAGCCTATATAAACCACCGGAGTCACCTAGTGCAG” was tested, and the binding signal was 8590 fluorescence intensity (a.u.).
With “CATGCCAATCATAAATAATGACATATTGGTTGACTTTTTGCGGAGTCACCTAGTGCAG” the binding signal was 11000 fluorescence intensity (a.u.).
In the case of “CTCATCATCCCGTCCAAAATCAGCTGCCCGCGCCGACGACCGGAGTCACCTAGTGCAG”, the binding signal is reported as 8700 fluorescence intensity (a.u.).
With “AATATTTTTTTTCTCAATCATTTCTTATCATTATTATTATCGGAGTCACCTAGTGCAG” the binding signal was 8280 fluorescence intensity (a.u.).
In the case of “GATTCATACAATTGTATGGTGTTAACATGGCGATTTTTTGCGGAGTCACCTAGTGCAG”, the binding signal is reported as 9120 fluorescence intensity (a.u.).
For “GGAGGAGAGCTTGGTGGTGCGCTGATCGGCGGATGCGGGGCGGAGTCACCTAGTGCAG”, the binding signal was 8490 fluorescence intensity (a.u.).
“ACCTAGTACGTATACACCTCAATCCATTATAAATAGCAACCGGAGTCACCTAGTGCAG” was tested, and the binding signal was 8280 fluorescence intensity (a.u.).
In the case of “TATCTAAATATTTGACGCCGTTGACTTTTTAAAACATGTTCGGAGTCACCTAGTGCAG”, the binding signal is reported as 30900 fluorescence intensity (a.u.).
For “GTTTTACTAGTGAATTTTCTTTTCTTTGCTTCGTTTAATGCGGAGTCACCTAGTGCAG”, the binding signal was 8930 fluorescence intensity (a.u.).
For “CTCTCCATCCGCTCGCGGCTCGCGCTCGCCCATCCAATCCCGGAGTCACCTAGTGCAG”, the binding signal was 10600 fluorescence intensity (a.u.).
For “TCGAAATATTTGACACCGTTGACTTTTTAGCACATGTTTGCGGAGTCACCTAGTGCAG”, the binding signal was 35300 fluorescence intensity (a.u.).
In the case of “GATGTGTTGGCTGTCTTTGTTTTTTTTTTCCTGGTTTACCCGGAGTCACCTAGTGCAG”, the binding signal is reported as 14000 fluorescence intensity (a.u.).
With “GGTTCGTTCGTTCCTCCCGCGGCGACGGGGTGGGGCACACCGGAGTCACCTAGTGCAG” the binding signal was 8930 fluorescence intensity (a.u.).
In the case of “CACTTTATTTTTGAAAATTCGGGTGGGTAAGCTGGTGACTCGGAGTCACCTAGTGCAG”, the binding signal is reported as 19200 fluorescence intensity (a.u.).
With “GTCTTTTGGTGGGTGGGAAATCACTTCCATTTCCCATTAGCGGAGTCACCTAGTGCAG” the binding signal was 11300 fluorescence intensity (a.u.).
For “AGATGTTTCCGCTGATACTTTGATACGTCGTCCTTATTTGCGGAGTCACCTAGTGCAG”, the binding signal was 10800 fluorescence intensity (a.u.).
For “GGGTGGGCGTGATGGAGTTGGGTCGGCCGGGGTGTCCGGTCGGAGTCACCTAGTGCAG”, the binding signal was 14500 fluorescence intensity (a.u.).
